# Data taken from the supplement of paper PMC6555819.
# How the values were obtained:
# Assay in all cases: PBM binding z-score (relative to random genomic background probes); higher = stronger binding; sequences stand for … in GC…GCGATTGACAGCGTAGAATGAAGG
# [1] = tested on: FXR:RXRa (NR concentration 270 nM, RXRa partner concentration 90 nM)
# How it was run: (§1)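 Probes were double-stranded and carried 34-nt variable regions with direct-repeat seeds, single-nucleotide variants, half-site ablations and random human genomic background sequences, printed on custom Agilent 4×180K protein-binding microarrays. Arrays were incubated 1 h with ligand-free nuclear receptor dimers in PBS pH 7.4, 2% milk, 0.02% Triton X-100, 1 mM DTT, 0.2 mg/mL BSA and 0.4 mg/ml salmon testes DNA. Antibodies against each partner (one per run) detected binding, and scanned fluorescence was regression-normalized. Binding z-scores use the random background probes as reference.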
# [2] = tested on: LXRa:RXRa (NR concentration 270 nM, RXRa partner concentration 90 nM)
# How it was run: as §1
# [3] = tested on: LXRa homodimer (NR concentration 270 nM)
# How it was run: as §1
# [4] = tested on: LXRb:RXRa (NR concentration 270 nM, RXRa partner concentration 90 nM)
# How it was run: as §1
# [5] = tested on: LXRb homodimer (NR concentration 270 nM)
# How it was run: as §1
# [6] = tested on: PPARa:RXRa (NR concentration 270 nM, RXRa partner concentration 90 nM)
# How it was run: as §1
# [7] = tested on: PPARg:RXRa (NR concentration 180 nM, RXRa partner concentration 90 nM)
# How it was run: as §1
# [8] = tested on: PPARg:RXRa 270nM:90nM, anti-RXR (NR concentration 270 nM, RXRa partner concentration 90 nM)
# How it was run: as §1
# [9] = tested on: PPARg:RXRa 30nM:10nM, anti-RXR (NR concentration 30 nM, RXRa partner concentration 10 nM)
# How it was run: as §1
# [10] = tested on: PPARg:RXRa 90nM:30nM, anti-RXR (NR concentration 90 nM, RXRa partner concentration 30 nM)
# How it was run: as §1
Sequence,PBM binding z-score [1],PBM binding z-score [2],PBM binding z-score [3],PBM binding z-score [4],PBM binding z-score [5],PBM binding z-score [6],PBM binding z-score [7],PBM binding z-score [8],PBM binding z-score [9],PBM binding z-score [10]
CGTCAAAGTTCAACTAAGGTAACGTTAAGCACGC,7.22,6.43,4.8,4.26,2.3,5.14,5.07,5.53,2.21,4.37
GGAACGAGGGCATTCGAGTTGATAGAATGGCGAT,1.44,1.37,-0.262,0.195,-0.719,1.27,0.965,0.758,0.0506,0.303
GATACAGCGTCAAGGCCAGAGTACGCGTATTGAT,-0.565,-0.762,-0.347,-0.832,-0.969,-0.514,0.602,-0.494,-0.309,-0.649
CGTCCACGGTCAGCAGGTCAGTGAAAGCGACGTG,0.822,0.439,-0.291,-0.097,-0.966,1.08,0.155,0.415,-0.695,-0.328
GCGACTGGGGCATCAGCAGGTTACTATAACTTAA,0.0216,-0.0377,-0.448,0.689,-0.343,1.27,0.884,1.05,-0.238,0.594
ATCTCTAGGTAAAAGTTTAGTGAATCCCGAGGAT,0.336,0.276,0.317,0.0669,1.09,2.34,3.7,4.99,2.89,5.11
ATCGACAGGTCGAAGGTGAGTATACCCACCCGAA,0.612,0.709,-0.323,0.59,-0.341,2.27,2.57,2.71,1.04,2.75
GCTTATAGGTAATACAAGGTGAAAGTCCGATTGT,0.773,2.61,0.251,0.934,-0.275,1.5,0.93,1.22,0.379,0.916
GGAACGAGGGCAAGTTGTTAGCAGAGTTTGATGG,0.972,0.498,-0.221,0.541,-0.646,1.84,0.863,1.04,-0.161,0.479
CCTGGCAGGCCAATCTGGGTCACTCAAGGCTTGA,0.937,0.927,-0.703,0.276,-1.26,2.69,1.37,2.06,-0.284,1.22
TCTTGTAGATCAAGCAGGTAAAGAAAGCCTGAGT,0.242,0.228,-0.344,0.219,-0.624,0.499,-0.39,0.967,2.41,1.62
CGACCGAGGGCATGAGTTGATAGCAAATGCCGAT,0.304,0.28,-0.485,0.286,-0.854,0.989,0.738,-0.153,-0.657,-0.438
TCATATTGGTAAAGGTGAAAGTCGAACGATATGA,0.751,1.1,-0.299,1.19,0.0352,2.58,1.89,3.8,3.95,3.9
TCTTTTAGATCAAAGGTTAAGAAAGCCGAAGCCT,1.68,2.05,0.26,2.19,0.802,4.08,6.36,6.92,6.34,7.4
CGTCAAAGCTCAAGGTAACGTAACAGAAAGCAGC,-0.214,-0.485,-0.372,-0.335,-0.863,-0.0672,0.521,-0.193,0.0179,0.133
CCTACTGGGCCACCAAAGGTCATTGATTCAGTGA,3.72,5.73,6.47,4.95,0.575,4.69,5,5.44,2.81,4.94
ATCGAAAGGTCGTGAGGTGAGTATGCAGAAAGGC,5.14,4.02,0.302,2.91,0.303,5.19,3.67,4.56,1.24,3.19
CGTCTAAGGTCAATGCTAGGTCAGTGAAAGCATT,7.02,5.82,2.56,4.58,1.34,5.36,4.53,5.68,1.9,4.12
CGAACTAGGTCATCCAGGACACTGAATACATTGA,4.41,3.1,0.974,2.29,0.265,4.94,7.9,6.43,3.85,5.81
CCTATTAGTTGACCACAAGGGCAACCGAAGCTCG,0.713,0.65,0.493,0.591,0.786,0.698,0.53,0.203,0.1,0.256
TCTAGCAGGCCAGAGGTTCACTCAAGAGGTACGG,-0.592,-0.361,-0.519,-0.224,-1.44,0.888,1.43,2.96,2.15,2.98
TCTCGGAGGACACGAAAGGTCAGCGCTCGACATC,3.42,4.26,2.8,3.54,-0.162,3.88,1.58,3.31,2.59,2.86
CCTAGTTGGTCAGAAGGTCACACACCGGATATGA,3.53,3.45,1.87,3.36,1.07,4.17,2.81,4.25,1.8,3.82
ACACGGAGGACAAAGGTCAGAGCTACGCCAGTGA,4.18,4.33,1.74,3.36,0.366,5.18,7.55,7.26,5.39,7.07
TGAATGAGGTTAAAGAGCAGGGAACGTGGCGTCG,2.98,2.56,-0.586,1.45,0.129,4.23,4.98,6.01,4.52,5.96
